# ChEMBL document CHEMBL2218924, “A broad activity screen in support of a chemogenomic map for kinase signalling research and drug discovery” (Biochem J, 2013)
# Legend:
# [1] = biological target: Serine/threonine-protein kinase 24 (Homo sapiens) (UniProt Q9Y6E0); settings: at 1 µM
# [2] = biological target: Serine/threonine-protein kinase 24 (Homo sapiens) (UniProt Q9Y6E0); settings: at 10 µM
# [3] = biological target: MAP kinase-interacting serine/threonine-protein kinase 2 (Homo sapiens) (UniProt Q9HBH9); settings: at 1 µM
# [4] = biological target: MAP kinase-interacting serine/threonine-protein kinase 2 (Homo sapiens) (UniProt Q9HBH9); settings: at 10 µM
# [5] = biological target: T1, Tyrosine-protein kinase Mer (Homo sapiens) (UniProt Q12866); settings: at 10 µM
# T1 sequence (whole entry): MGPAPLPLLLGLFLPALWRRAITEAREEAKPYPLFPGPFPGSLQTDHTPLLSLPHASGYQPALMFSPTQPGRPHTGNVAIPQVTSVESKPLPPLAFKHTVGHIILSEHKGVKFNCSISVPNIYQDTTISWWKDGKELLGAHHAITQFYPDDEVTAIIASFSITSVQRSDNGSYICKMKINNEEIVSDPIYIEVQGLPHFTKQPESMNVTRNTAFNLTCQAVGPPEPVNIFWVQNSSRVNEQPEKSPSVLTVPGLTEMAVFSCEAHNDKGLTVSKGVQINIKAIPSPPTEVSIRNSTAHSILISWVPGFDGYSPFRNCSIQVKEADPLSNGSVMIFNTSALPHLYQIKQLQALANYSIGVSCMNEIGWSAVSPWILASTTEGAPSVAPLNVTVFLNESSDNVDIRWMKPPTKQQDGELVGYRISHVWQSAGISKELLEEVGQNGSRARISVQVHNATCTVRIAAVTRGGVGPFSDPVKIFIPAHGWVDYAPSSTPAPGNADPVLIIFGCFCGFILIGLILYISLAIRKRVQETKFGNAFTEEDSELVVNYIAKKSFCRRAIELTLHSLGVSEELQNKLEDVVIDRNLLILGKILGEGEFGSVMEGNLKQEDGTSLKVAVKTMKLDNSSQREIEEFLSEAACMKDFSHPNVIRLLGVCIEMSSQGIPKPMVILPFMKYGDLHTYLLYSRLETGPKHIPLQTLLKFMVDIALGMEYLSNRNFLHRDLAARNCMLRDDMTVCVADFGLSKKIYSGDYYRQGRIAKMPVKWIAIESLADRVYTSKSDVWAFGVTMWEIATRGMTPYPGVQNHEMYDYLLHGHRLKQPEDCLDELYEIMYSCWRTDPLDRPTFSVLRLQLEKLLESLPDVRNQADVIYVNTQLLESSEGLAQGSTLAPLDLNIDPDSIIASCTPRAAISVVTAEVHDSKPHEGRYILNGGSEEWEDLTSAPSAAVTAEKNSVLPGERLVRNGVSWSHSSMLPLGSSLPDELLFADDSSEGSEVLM
# [6] = biological target: T2, Serine/threonine-protein kinase Nek2 (Homo sapiens) (UniProt P51955); settings: at 10 µM
# T2 sequence (whole entry): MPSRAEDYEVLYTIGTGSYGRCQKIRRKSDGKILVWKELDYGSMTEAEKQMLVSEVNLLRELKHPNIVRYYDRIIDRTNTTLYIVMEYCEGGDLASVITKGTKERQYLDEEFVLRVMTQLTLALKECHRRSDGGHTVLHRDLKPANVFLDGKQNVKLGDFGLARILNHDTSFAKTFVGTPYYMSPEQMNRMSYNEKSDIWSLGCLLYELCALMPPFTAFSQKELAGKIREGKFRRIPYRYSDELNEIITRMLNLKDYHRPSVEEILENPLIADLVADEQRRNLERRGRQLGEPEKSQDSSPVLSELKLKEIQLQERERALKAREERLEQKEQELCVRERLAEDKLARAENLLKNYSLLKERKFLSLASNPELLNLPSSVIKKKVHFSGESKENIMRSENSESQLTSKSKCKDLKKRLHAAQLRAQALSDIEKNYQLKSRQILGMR
# [7] = biological target: T1, Tyrosine-protein kinase Mer (Homo sapiens); settings: at 1 µM
# [8] = biological target: Hepatocyte growth factor receptor (Homo sapiens) (UniProt P08581); settings: at 1 µM
# [9] = biological target: Hepatocyte growth factor receptor (Homo sapiens) (UniProt P08581); settings: at 10 µM
# [10] = biological target: T3, Serine/threonine-protein kinase Nek11 (Homo sapiens) (UniProt Q8NG66); settings: at 1 µM
# T3 sequence (whole entry): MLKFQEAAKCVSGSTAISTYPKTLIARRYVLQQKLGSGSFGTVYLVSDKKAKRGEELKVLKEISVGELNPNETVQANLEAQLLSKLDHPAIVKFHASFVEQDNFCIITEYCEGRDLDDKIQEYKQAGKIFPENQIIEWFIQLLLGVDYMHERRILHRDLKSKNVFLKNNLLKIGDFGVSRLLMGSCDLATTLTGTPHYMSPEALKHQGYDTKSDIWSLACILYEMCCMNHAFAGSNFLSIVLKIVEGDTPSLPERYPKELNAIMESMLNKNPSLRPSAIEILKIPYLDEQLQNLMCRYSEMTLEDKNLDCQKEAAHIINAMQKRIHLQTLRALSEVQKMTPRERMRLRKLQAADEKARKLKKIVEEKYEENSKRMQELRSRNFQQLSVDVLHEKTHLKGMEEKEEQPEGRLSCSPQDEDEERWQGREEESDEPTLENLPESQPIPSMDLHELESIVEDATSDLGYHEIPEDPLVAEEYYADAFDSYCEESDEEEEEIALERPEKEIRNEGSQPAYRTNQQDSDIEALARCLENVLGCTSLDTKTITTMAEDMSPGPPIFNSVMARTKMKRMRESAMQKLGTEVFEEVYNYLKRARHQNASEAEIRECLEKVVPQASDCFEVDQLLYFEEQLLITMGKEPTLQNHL
# [11] = biological target: T3, Serine/threonine-protein kinase Nek11 (Homo sapiens); settings: at 10 µM
# [12] = biological target: Serine/threonine-protein kinase tousled-like 2 (Homo sapiens) (UniProt Q86UE8); settings: at 10 µM
# [13] = biological target: T4, Muscle, skeletal receptor tyrosine-protein kinase (Homo sapiens) (UniProt O15146); settings: at 1 µM
# T4 sequence (whole entry): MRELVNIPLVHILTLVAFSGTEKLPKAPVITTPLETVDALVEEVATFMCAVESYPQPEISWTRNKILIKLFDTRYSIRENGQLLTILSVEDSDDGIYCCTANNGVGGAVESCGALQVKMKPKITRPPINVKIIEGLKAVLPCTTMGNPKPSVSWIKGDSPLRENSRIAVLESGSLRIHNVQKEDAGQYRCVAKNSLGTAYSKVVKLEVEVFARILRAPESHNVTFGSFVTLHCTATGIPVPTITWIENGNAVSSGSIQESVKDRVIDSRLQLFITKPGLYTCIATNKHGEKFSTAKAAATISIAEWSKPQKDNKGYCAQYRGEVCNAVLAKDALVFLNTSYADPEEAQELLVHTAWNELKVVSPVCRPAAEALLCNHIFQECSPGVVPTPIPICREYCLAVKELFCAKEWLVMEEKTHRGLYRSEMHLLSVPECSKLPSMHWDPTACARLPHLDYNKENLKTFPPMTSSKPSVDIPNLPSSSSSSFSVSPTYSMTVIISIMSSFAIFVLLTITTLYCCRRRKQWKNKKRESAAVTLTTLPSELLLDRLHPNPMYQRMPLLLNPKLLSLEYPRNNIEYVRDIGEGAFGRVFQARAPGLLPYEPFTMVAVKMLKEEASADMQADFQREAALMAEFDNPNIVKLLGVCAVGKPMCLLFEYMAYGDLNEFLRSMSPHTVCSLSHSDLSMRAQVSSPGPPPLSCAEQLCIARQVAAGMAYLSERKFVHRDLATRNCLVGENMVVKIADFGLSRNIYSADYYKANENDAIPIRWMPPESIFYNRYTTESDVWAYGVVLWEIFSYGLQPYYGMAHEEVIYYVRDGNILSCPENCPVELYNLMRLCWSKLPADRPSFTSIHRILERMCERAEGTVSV
# [14] = biological target: T4, Muscle, skeletal receptor tyrosine-protein kinase (Homo sapiens); settings: at 10 µM
# [15] = biological target: T2, Serine/threonine-protein kinase Nek2 (Homo sapiens); settings: at 1 µM
# [16] = biological target: Serine/threonine-protein kinase tousled-like 2 (Homo sapiens) (UniProt Q86UE8); settings: at 1 µM
# [17] = biological target: T5, Serine/threonine-protein kinase 3 (Homo sapiens) (UniProt Q13188); settings: at 10 µM
# T5 sequence (whole entry): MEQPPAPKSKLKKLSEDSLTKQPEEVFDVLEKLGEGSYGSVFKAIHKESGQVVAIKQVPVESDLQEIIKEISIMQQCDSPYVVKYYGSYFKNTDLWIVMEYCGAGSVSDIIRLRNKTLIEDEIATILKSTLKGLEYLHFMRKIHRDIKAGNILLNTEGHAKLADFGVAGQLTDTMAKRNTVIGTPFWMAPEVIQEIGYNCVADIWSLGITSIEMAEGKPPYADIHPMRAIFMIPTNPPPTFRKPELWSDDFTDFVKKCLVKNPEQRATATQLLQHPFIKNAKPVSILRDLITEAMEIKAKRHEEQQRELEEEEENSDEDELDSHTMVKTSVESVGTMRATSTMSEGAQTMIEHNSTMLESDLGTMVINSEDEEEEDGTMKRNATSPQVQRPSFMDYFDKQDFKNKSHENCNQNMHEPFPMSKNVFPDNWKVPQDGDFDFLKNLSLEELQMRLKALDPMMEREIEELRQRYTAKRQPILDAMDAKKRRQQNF
# [18] = biological target: T6, Serine/threonine-protein kinase Nek3 (Homo sapiens) (UniProt P51956); settings: at 1 µM
# T6 sequence (whole entry): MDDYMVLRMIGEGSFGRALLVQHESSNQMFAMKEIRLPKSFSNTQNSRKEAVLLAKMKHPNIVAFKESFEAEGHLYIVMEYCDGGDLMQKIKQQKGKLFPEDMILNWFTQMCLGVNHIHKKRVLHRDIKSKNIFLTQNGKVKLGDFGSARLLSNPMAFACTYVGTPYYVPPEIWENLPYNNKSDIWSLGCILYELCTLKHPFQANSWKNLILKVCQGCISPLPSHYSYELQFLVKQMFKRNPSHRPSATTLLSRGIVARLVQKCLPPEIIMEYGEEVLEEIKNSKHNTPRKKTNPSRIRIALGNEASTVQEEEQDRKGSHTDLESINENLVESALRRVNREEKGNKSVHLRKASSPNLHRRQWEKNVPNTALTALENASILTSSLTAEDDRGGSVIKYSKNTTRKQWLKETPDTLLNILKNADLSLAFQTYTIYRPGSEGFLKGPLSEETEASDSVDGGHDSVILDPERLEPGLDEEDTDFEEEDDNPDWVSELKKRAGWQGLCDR
# [19] = biological target: T6, Serine/threonine-protein kinase Nek3 (Homo sapiens); settings: at 10 µM
# Chain of Serine/threonine-protein kinase 24 (Homo sapiens) (Q9Y6E0 whole entry, looked up): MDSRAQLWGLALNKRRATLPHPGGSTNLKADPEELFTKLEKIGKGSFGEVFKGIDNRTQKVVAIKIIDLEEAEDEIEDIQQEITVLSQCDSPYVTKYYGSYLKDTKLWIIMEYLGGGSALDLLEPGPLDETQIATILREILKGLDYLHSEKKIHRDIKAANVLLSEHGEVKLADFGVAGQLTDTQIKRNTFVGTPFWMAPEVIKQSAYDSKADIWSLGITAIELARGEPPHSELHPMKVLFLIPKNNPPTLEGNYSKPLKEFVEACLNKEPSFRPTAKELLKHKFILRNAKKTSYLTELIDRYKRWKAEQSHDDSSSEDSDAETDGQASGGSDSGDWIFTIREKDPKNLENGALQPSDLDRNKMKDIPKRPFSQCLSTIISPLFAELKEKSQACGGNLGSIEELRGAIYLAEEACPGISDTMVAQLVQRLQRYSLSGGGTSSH
# Chain of Hepatocyte growth factor receptor (Homo sapiens) (P08581 whole entry): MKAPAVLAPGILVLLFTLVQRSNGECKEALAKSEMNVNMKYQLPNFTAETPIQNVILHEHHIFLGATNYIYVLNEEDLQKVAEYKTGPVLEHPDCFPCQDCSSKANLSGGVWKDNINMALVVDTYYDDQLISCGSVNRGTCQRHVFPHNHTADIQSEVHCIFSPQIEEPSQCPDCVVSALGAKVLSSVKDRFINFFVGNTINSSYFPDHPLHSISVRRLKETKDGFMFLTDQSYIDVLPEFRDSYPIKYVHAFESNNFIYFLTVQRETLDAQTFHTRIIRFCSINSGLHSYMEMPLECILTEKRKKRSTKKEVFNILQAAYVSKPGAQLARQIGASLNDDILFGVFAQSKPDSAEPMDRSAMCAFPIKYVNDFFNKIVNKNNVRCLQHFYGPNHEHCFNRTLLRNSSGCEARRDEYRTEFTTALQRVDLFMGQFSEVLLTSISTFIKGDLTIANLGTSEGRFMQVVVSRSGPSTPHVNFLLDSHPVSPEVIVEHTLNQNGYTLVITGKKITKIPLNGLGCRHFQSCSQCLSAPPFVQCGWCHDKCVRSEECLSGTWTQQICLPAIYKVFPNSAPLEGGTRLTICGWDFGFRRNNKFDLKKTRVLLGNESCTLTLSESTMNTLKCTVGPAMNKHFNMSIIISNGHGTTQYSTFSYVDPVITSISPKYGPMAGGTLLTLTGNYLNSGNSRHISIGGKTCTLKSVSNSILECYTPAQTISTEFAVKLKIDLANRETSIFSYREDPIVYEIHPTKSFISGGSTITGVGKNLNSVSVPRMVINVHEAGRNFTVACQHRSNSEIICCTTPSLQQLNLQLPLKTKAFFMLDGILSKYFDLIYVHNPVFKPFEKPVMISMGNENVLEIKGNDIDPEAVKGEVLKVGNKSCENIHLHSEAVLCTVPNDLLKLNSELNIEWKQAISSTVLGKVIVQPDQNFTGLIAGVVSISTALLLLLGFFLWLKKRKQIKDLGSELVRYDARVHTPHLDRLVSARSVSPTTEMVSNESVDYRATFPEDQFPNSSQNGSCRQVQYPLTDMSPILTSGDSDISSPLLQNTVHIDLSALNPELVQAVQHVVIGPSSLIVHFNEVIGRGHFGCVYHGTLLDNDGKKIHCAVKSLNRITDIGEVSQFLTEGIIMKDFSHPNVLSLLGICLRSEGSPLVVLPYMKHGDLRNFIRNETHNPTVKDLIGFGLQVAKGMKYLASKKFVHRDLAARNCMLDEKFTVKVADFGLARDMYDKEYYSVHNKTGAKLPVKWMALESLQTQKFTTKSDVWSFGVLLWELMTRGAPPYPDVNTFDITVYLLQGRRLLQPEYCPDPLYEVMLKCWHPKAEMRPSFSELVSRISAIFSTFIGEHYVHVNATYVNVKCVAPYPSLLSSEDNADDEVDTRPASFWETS
# Chain of MAP kinase-interacting serine/threonine-protein kinase 2 (Homo sapiens) (Q9HBH9 whole entry, looked up): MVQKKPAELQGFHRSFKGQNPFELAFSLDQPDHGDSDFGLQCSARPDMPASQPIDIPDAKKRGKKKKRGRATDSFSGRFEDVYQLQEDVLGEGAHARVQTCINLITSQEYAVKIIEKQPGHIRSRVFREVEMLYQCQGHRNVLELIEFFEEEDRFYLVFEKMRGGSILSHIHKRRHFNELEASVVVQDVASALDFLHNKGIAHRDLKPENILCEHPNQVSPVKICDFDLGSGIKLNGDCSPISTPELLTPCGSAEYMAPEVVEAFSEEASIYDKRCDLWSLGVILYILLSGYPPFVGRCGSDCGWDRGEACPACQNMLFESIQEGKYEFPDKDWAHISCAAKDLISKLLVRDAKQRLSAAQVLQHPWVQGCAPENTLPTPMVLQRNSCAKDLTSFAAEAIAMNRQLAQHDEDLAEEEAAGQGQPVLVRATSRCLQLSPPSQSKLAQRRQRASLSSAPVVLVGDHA
# Chain of Serine/threonine-protein kinase tousled-like 2 (Homo sapiens) (Q86UE8 whole entry, looked up): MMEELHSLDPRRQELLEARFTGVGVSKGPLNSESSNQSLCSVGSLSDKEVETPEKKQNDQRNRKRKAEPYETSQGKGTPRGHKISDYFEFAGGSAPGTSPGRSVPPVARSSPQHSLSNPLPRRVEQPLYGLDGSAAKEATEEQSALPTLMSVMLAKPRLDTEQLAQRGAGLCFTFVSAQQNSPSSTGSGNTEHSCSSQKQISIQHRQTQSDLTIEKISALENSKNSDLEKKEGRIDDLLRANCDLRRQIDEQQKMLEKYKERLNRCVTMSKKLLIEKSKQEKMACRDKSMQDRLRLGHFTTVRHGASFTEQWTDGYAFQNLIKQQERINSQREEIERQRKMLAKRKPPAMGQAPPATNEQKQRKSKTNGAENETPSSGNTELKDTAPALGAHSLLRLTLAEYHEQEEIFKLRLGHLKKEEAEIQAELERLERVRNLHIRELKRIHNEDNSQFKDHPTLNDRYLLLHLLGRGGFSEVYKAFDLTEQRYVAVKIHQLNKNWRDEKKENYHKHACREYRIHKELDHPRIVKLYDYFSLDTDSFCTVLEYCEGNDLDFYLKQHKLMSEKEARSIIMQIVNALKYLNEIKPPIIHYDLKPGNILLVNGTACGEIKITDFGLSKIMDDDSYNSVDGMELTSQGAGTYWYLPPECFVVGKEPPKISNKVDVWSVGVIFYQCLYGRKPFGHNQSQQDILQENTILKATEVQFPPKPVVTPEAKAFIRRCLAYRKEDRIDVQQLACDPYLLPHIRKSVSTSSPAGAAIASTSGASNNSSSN
smiles,measurement,setting,value
NC(=O)c1cccc(-c2cc(Nc3ccc(OC(F)(F)F)cc3)ncn2)c1,residual activity,[1],74%
same,residual activity,[2],93%
same,residual activity,[3],91%
same,residual activity,[4],54%
O=S(=O)(c1cccc2cnccc12)N1CCCNCC1,residual activity,[5],77%
same,residual activity,[6],100%
Nc1nccc(-c2c(-c3ccc(F)cc3)ncn2C2CCNCC2)n1,residual activity,[1],82%
same,residual activity,[2],82%
same,residual activity,[7],67%
same,residual activity,[5],24%
same,residual activity,[8],114%
same,residual activity,[9],82%
same,residual activity,[4],82%
same,residual activity,[10],68%
same,residual activity,[11],77%
N#C/C(=C\c1ccc(O)c(O)c1)C(=O)NCc1ccccc1,residual activity,[1],82%
same,residual activity,[2],65%
same,residual activity,[8],103%
same,residual activity,[9],73%
same,residual activity,[4],83%
same,residual activity,[10],103%
same,residual activity,[11],103%
same,residual activity,[12],85%
O=c1c(-c2ccc(F)cc2)c(-c2ccncc2)[nH]n1-c1ccc(Cl)cc1,residual activity,[2],79%
same,residual activity,[8],67%
same,residual activity,[9],28%
same,residual activity,[10],81%
same,residual activity,[11],78%
CCN1/C(=C/C(C)=O)Sc2ccc(OC)cc21,residual activity,[1],69%
same,residual activity,[2],74%
same,residual activity,[13],82%
same,residual activity,[14],75%
same,residual activity,[10],49%
same,residual activity,[11],60%
CC(C)N(CCC(=O)c1ccc2ccccc2c1)Cc1ccccc1,residual activity,[1],62%
same,residual activity,[2],72%
same,residual activity,[9],79%
same,residual activity,[4],87%
same,residual activity,[13],87%
same,residual activity,[14],79%
same,residual activity,[15],81%
same,residual activity,[6],88%
same,residual activity,[16],86%
same,residual activity,[12],80%
COc1ccc(COc2ccc(Cc3cnc(N)nc3N)cc2OC)cc1,residual activity,[1],61%
same,residual activity,[2],65%
same,residual activity,[8],109%
same,residual activity,[9],129%
same,residual activity,[3],108%
same,residual activity,[4],100%
same,residual activity,[10],110%
same,residual activity,[11],115%
COc1ccc2c(c1)c(C1=C(c3c[nH]c4ccccc34)C(=O)NC1=O)cn2CCCN(C)C,residual activity,[1],21%
same,residual activity,[2],5%
same,residual activity,[7],81%
same,residual activity,[5],10%
same,residual activity,[8],111%
same,residual activity,[3],105%
same,residual activity,[4],82%
same,residual activity,[13],96%
same,residual activity,[14],65%
same,residual activity,[10],50%
same,residual activity,[11],48%
same,residual activity,[15],76%
same,residual activity,[16],21%
same,residual activity,[12],2%
CC(C)[C@H](CO)Nc1nc(Nc2cc(N)cc(Cl)c2)c2ncn(C(C)C)c2n1,residual activity,[17],60%
same,residual activity,[1],78%
same,residual activity,[2],26%
same,residual activity,[7],22%
same,residual activity,[5],2%
same,residual activity,[8],74%
same,residual activity,[9],13%
same,residual activity,[3],94%
same,residual activity,[4],75%
same,residual activity,[13],62%
same,residual activity,[14],10%
same,residual activity,[10],84%
same,residual activity,[11],48%
same,residual activity,[6],76%
same,residual activity,[18],85%
same,residual activity,[19],70%
same,residual activity,[16],95%
same,residual activity,[12],73%
NCCNc1ncc(C(N)=O)c(Nc2cccc(C(F)(F)F)c2)n1,residual activity,[17],77%
same,residual activity,[2],63%
same,residual activity,[7],80%
same,residual activity,[5],26%
same,residual activity,[13],107%
same,residual activity,[14],75%
same,residual activity,[10],71%
same,residual activity,[11],80%
same,residual activity,[18],106%
same,residual activity,[19],78%
